# Assay outcomes: PubChem BioAssay, National Center for Advancing Translational Sciences (NCATS)
# GLP1R ag: GLP-1 receptor (human) agonism; HEK293 GLP-1R CRE-luciferase, luminescence, 4-6 h; cells express a hypersensitive GLP-1R form; actives 0.007% (n = 380,000); AID 624172; Potency, µM (doses to about 45.6 µM), inactives show at the highest dose activation, hits mostly activators; note: potency is the fitted concentration of half-maximal effect; % of control where 0% means no effect
# Target sequence (P43220 whole entry, looked up): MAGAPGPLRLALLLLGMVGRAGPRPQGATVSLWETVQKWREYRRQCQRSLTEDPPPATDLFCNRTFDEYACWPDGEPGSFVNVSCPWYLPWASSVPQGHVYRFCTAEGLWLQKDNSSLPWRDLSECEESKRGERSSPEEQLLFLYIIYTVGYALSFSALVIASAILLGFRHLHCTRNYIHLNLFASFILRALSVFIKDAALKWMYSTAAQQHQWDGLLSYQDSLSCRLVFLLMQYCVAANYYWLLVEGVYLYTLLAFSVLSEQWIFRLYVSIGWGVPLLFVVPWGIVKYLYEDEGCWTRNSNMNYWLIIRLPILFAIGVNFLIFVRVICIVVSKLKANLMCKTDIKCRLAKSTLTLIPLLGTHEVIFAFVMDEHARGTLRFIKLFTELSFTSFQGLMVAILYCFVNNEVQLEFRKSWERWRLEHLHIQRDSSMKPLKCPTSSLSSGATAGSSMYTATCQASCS
# mIDH1 inhibitor: human IDH1 R132H inhibition; IDH1-R132H enzyme, NADPH consumption, diaphorase/resazurin fluorescence; Potency, µM (highest dose often 76.6 µM), for the others: top-dose activity change, negative = inhibition, actives largely listed as inhibitors; actives 0.093% (n = 390,000); AID 602179; note: potency is the fitted concentration of half-maximal effect; % is set by controls: 0 for no effect and ±100 for the full control effect; nearly all actives have a fitted effect of over 65% in size
#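 IDH1-R132H (0.5 ug/mL dispensed) in pH 7.5 Tris buffer was preincubated 30 min with compound, then given a substrate mix of 0.016 mM NADPH and 2 mM alpha-KG for 80 min at room temperature; remaining NADPH was read by diaphorase/resazurin fluorescence.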
# GLP1R inv ag: acts as inverse agonist at human GLP-1 receptor. Potency, µM (titrated, usually from 38.3 µM), inactives show top-dose activity change, negative = inhibition, actives largely listed as inhibitors. AID 624417. actives 1.6% (n = 410,000). HEK293 GLP-1R CRE-luciferase, luminescence, 24 h; GLP-1R form is constitutively active; note: potency is the fitted concentration of half-maximal effect; % is set by controls: 0 for no effect and ±100 for the full control effect; nearly all actives have a fitted effect of over 55% in size
#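 Luminescence readout: a drop in cAMP-driven luciferase signal flags inverse agonism at a constitutively active GLP-1R stably expressed in HEK293. Compound exposure lasted 24 hr at 37 deg C, 5% CO2.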
# GLP1R cytotox: cytotoxic in the GLP-1 receptor inverse agonist counter-screen; HEK293 cAMP-luciferase reporter cells, luminescence, 24 h; Potency, µM (titrated, usually from 38.3 µM), for the others: at the top dose activity change, negative = inhibition, most hits filed as inhibitors; actives 0.13% (n = 410,000);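 note: loss of luciferase light is scored as toxicity; potency is the fitted concentration of half-maximal effect; % is set by controls: 0 for no effect and ±100 for the full control effect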
#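 Step one: seed cells (200 cells/uL, DMEM with 10% Nu serum, 1% pen-strep). Step two: 12-hour incubation at 37 deg C. Step three: pin 23 nL compound, incubate 24 hr. Step four: add luciferase reagent, read luminescence 12 min later.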
# PTHR1 agonist: activates the human parathyroid hormone receptor PTHR1; Potency, µM (series often up to 115 µM), for inactives: at the top dose activation, most hits filed as activators; HEK293 GP2 PTHR1 cells, GloSensor cAMP luminescence, 1 h; actives 0.075% (n = 410,000); Q03431; note: potency is the fitted concentration of half-maximal effect; nearly all actives have a fitted effect of over 55% in size
#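 HEK-293-derived GP2 cells expressing PTHR1 and a GloSensor cAMP reporter, 3,000/well, plated overnight, given luciferin plus IBMX (each 0.5 mM as added) for 1 h at 37 °C, then compound for 1 h at 37 °C. Luminescence was read after 15 min at room temperature.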
# LDHA block: inhibitors of human lactate dehydrogenase A; purified LDHA, NADH/diaphorase-resazurin fluorescence; stronger effect = lower value; actives 0.15% (n = 480,000); activity change, % (values are at about 110 or 230 µM); AID 1347041; in the data active = activity change below about -30%; inconclusive = mostly about -25% to -30%;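 note: plate controls were DMSO wells for no effect and wells without enzyme for full effect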
#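 Enzyme activity of human lactate dehydrogenase 5 (2 nM; 0.06 mM NADH, 0.2 mM pyruvate, 5 min, RT) is measured via a resazurin/diaphorase fluorescence readout of residual NADH.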
# Starred values were filed as active, the others as inactive; i = inactive; ? = inconclusive; . = not tested or not shown; [ ] = dose if it differs, or a comment. Sampled rows, rich in hits. Any-hit rate of the full collection: about 1.7%. Unless noted, calls come from the whole dose curve; as a rule, active = well fitted curve in the direction sought with a large enough effect; inconclusive = small, poorly fitted or top-dose-only effect, or another doubt; inactive = no such curve, though single readings can be large; an effect the other way counts as inactive or inconclusive.
SMILES,GLP1R ag,mIDH1 inhibitor,GLP1R inv ag,GLP1R cytotox,PTHR1 agonist,LDHA block
Cc1ccc(-c2noc(C(C)NC(=O)c3ccco3)n2)cc1 (stereo unspecified),.,12%,-25%,-5%,i,-8
CC1(C(=O)NCc2cccc3ccccc23)CCN1Cc1ccccc1OC(F)F (stereo unspecified),2%,.,13µM*,-15%,-27%,-3
Cc1cc(C(=O)NC2CCN(Cc3ccccc3)CC2)c2c(C)nn(-c3ccccc3)c2n1,.,.,.,.,.,6
Cc1ccc(/C=N/N(C)S(=O)(=O)c2ccc(C)cc2)cc1,7%,5%,10µM*,7%,-74%,0
CCc1ccc(C(C)NC(=O)C2(C)CC2(Br)Br)cc1 (stereo unspecified),-8%,0%,10µM*,-7%,-4%[57.5 µM],-3
CC(C)c1ccc(S(=O)(=O)N2CCN(C(=O)CNC(=O)NCc3ccc(F)cc3)CC2)cc1,.,.,.,.,.,-2
COc1cccc(C(=O)Oc2c(Br)cc(Br)cc2/C=N/NC(=O)c2cc(C)[nH]n2)c1,0%,-2%,6.3µM*,-1%,i,-2
CCCCn1cnc2c1c(=O)[nH]c(=O)n2CC(C)C,.,.,.,.,.,-5
COc1cc(C(=O)COC(=O)CCCOc2ccc(Cl)cc2Cl)cc(OC)c1OC,.,.,.,.,.,2
CC(NCc1ccc(-c2ccccc2F)o1)c1ccccc1 (stereo unspecified),.,.,.,.,.,2
Cc1[nH]n(-c2ccccc2)c(=O)c1/C=N/N1CCOCC1,6%,-4%,15%,2%,i,-4
Cc1ccc(NCc2cccn2-c2nnc(N3CCC(C(=O)NCCc4ccc(Cl)cc4)CC3)s2)cc1,.,.,10µM*,-13%,-5%,0
CC(C)(C)NC(=O)C(c1cccc2ccccc12)n1c(=O)c(-c2cc3ccccc3[nH]2)nc2ccccc21 (stereo unspecified),.,.,6.3µM*,i,-34%,0
Cc1cccc(Nc2nc(N3CCOCC3)nc(N3CCOCC3)n2)c1,4%,7%,5.6µM*,41%,?,2
C=CCN1C(c2cccc(C(F)(F)F)c2)=CS/C1=C(/C#N)c1nnc(N2CCOCC2)n1-c1ccccc1,?,2%,?,-22%,i,2
COc1cc(C=NNc2ccccc2)ccc1OC(=O)c1ccccc1,-6%,3%,1µM*,-26%,i,3
CCCCNc1c(-c2ccc(OC)c(SC(C)CC)c2)nc2ccc(Cl)cn12 (stereo unspecified),14%,9%,1%,20%,-26%,6
COc1ccc(C(=O)Nc2c(NCc3ccccc3)c3ccccc3oc2=O)cc1Br,.,.,.,.,.,-8
CN1CCN(CC(O)CN)CC1 (stereo unspecified),.,.,.,.,.,-1
CCc1ccc2[nH]c(C)c(CN(CC)CC)c(=O)c2c1,.,.,.,.,.,-5
NNC(=O)c1cccc(S(=O)(=O)Nc2cccc(C(F)(F)F)c2)c1,0%,-6%,-6%,7%,-11%,-2
O=C(COc1ccc(Br)cc1CNCCc1ccccc1)NCc1ccccc1,3%,-3%,10µM*,?,-30%,-2
CN(C)CCCNc1oc(-c2cccc(Cl)c2)nc1C#N,-2%,3%,6.3µM*,-2%,-5%[57.5 µM],2
C=CCNC(=O)c1cccc2c(=O)c(C)c(-c3ccccc3)oc12,.,.,.,.,.,2
CCN(CC)CCNC(=O)c1ccc(Cl)c(S(=O)(=O)N2CCCCCC2)c1,-4%,0%,2.5µM*,-29%,-34%[57.5 µM],0
CCCCCCc1ccc(N2C[C@H](CCCCC)[C@@H](CC(=O)NCc3ccccc3)C2=O)cc1,-4%,8%,4.5µM*,6%,-37%,-2
